{"source": "PubChem BioAssay AID588342", "about": "(National Center for Advancing Translational Sciences (NCATS), 2011)", "note": "About 25,000 (6.9%) of roughly 360,000 compounds were called active. Where a call stands in place of a potency, no number is given. Not shown: some 9% with an inconclusive outcome. The call rests on the fitted dose curve; in most records, active means well fitted inhibition curve with a large enough effect; inconclusive means small, poorly fitted or top-dose-only effect; inactive means flat fitted curve, though single readings scatter. The sample as a whole holds a higher share of actives than the screen did. Potency means the concentration at half of the fitted maximal effect.", "data": [{"molecular_target": "Luciferin 4-monooxygenase (Photinus pyralis) (UniProt P08659)", "sequence (P08659 whole entry, looked up)": "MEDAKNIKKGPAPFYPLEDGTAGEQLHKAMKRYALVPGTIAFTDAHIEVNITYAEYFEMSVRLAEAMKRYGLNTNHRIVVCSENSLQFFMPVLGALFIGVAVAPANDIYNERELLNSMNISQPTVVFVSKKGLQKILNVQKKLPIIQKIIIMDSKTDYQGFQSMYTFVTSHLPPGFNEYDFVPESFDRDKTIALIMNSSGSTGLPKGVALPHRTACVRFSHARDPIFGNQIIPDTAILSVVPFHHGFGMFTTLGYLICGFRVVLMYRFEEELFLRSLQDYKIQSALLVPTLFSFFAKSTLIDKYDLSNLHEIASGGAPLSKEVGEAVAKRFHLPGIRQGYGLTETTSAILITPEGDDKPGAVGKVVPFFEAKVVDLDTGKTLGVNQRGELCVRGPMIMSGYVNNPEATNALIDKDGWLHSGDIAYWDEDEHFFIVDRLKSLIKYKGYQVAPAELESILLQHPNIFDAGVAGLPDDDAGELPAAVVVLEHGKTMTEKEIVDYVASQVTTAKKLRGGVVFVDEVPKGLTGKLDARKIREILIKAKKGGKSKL", "test": "qHTS profiling assay for firefly luciferase inhibitor/activator using purifed enzyme and Km concentrations of substrates (counterscreen for miR-21 project); further: nearly all actives have a fitted effect of over 55% in size", "conditions": "purified FLuc, luminescence inhibition; series mostly up to 57.5 µM", "how_it_was_run": "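Purified P. pyralis luciferase (10nM final) with 10uM D-luciferin and 10uM ATP (Km levels) in 50mM Tris acetate pH 7.5, 10mM Mg acetate, 0.01% Tween-20, 0.05% BSA; qHTS 6-point titration, ~60 µM downward; luminescence read.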", "values": [{"smiles": "CCc1ccc(CN(C)C(C)C(=O)Nc2ccc(S(=O)(=O)N3CCCC3)cc2)cc1", "note": "(stereo not drawn)", "Potency": "inactive"}, {"smiles": "CCOc1ccc(CNCc2c(C(=O)O)c(C)n(Cc3cccc(OC)c3)c2C)cc1OC", "Potency": "inactive"}, {"smiles": "Cc1ccc(-c2nnc(Nc3ccc(OCC(N)=O)cc3)c3ccccc23)cc1S(=O)(=O)NCC1CCCO1", "note": "(stereo not drawn)", "Potency": "inactive"}, {"smiles": "O=c1ccc2cc(S(=O)(=O)N3CCN(c4ccccc4)CC3)ccc2o1", "Potency": "inactive"}, {"smiles": "CC(C)C(C)NC(=O)COc1ncnc2ccccc12", "note": "(stereo not drawn)", "Potency": "inactive"}, {"smiles": "Cc1ccc(C(=O)NNc2ncnc3ccccc23)cc1", "Potency": "8.49 µM (active)"}, {"smiles": "COc1ccc2[nH]c3ccc(OC)cc3c2c1", "Potency": "21.3 µM (active)"}, {"smiles": "Brc1ccc(-c2csc(N/N=C/c3ccc4c(c3)OCO4)n2)cc1", "Potency": "inactive"}, {"smiles": "Nc1c(C(=O)O)cnn1-c1ccccc1", "Potency": "inactive"}, {"smiles": "Cc1noc(C)c1COc1cccc(C(=O)Nc2cccnc2)c1", "Potency": "inactive"}, {"smiles": "CCOC(=O)c1ccc(NC(=O)c2nc[nH]c2C(=O)N[C@@H](CCCCNC(=O)OC(C)(C)C)C(=O)OC(C)(C)C)cc1", "Potency": "inactive"}, {"smiles": "CCN(CC)S(=O)(=O)c1ccc(Cl)c(C(=O)NCCN2CCOCC2)c1", "Potency": "inactive"}, {"smiles": "COc1ccc(CC(=O)N2N=C(C)CC2(O)C(F)(F)F)cc1", "note": "(stereo not drawn)", "Potency": "inactive"}, {"smiles": "O=C(NCCc1ccccn1)c1cc(-c2ccc(Cl)cc2)nc2ccccc12", "Potency": "16.9 µM (active)"}, {"smiles": "COC(=O)Cn1cc(/C=C/[N+](=O)[O-])c2ccccc21", "Potency": "inactive"}, {"smiles": "Cc1nnc(SCc2nc3ccccc3nc2C)s1", "Potency": "inactive"}, {"smiles": "COc1ccccc1OCC(=O)OCc1cc(-c2ccco2)on1", "Potency": "inactive"}, {"smiles": "Cc1ccc(CCNC(=O)c2ccc3c(c2)N(Cc2cc(C)ccc2C)C(=O)c2ccccc2S3=O)cc1", "note": "(stereo not drawn)", "Potency": "inactive"}, {"smiles": "CC1CCN(S(=O)(=O)c2ccc3c(ccn3CCC(=O)NCc3ccc(N(C)C)cc3)c2)CC1", "Potency": "inactive"}, {"smiles": "CNC(=O)C(NC(=O)c1ccccc1)=C(C)C", "Potency": "inactive"}, {"smiles": "Cc1ccc(Nc2ccc3cc(S(=O)(=O)N4CCCCC4)ccc3n2)cc1F", "Potency": "inactive"}, {"smiles": "O=C1CCN(C(=S)NCCc2ccccc2)CC1", "Potency": "inactive"}, {"smiles": "COc1ccc(NC(=O)CN2C(=O)COc3ccc(S(=O)(=O)N4CCOCC4)cc32)cc1", "Potency": "inactive"}, {"smiles": "O=S(=O)(NCc1ccc(Cl)cc1Cl)c1cccs1", "Potency": "inactive"}, {"smiles": "CN(CC(=O)NCC(c1ccccc1)N1CCCC1)S(=O)(=O)c1ccc(Cl)cc1", "note": "(stereo not drawn)", "Potency": "inactive"}, {"smiles": "Cc1ccc(-c2nc(COC(=O)c3c(C)noc3C)cs2)cc1", "Potency": "9.53 µM (active)"}, {"smiles": "O=C(COC(=O)c1ccccc1Cl)NC1CCCCCCC1", "Potency": "12 µM (active)"}, {"smiles": "CCCOc1ccccc1-c1nc(SCCC(=O)O)n[nH]1", "Potency": "inactive"}]}]}
